Screening data from PubChem.
MITF TRPM1 inh – MITF TRPM1 promoter inhibition in SK-MEL-5 cells. SK-MEL-5 TRPM1 promoter luciferase, 24 h. inhibition, % at 12.5 µM. actives 0.83% (n = 330,000). AID 488899;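 active means mean inhibition across replicates of 60% or more, whatever share of single replicates reaches that level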
Peg3 prom inh-1 – reduces Peg3 promoter-driven luciferase expression in HeLa; HeLa PEG-Prom luciferase reporter, luminescence, overnight; inhibition, % at 20 µM; actives 1.7% (n = 360,000);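 active means inhibition of at least 50% at 20 µM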
CF NFkB block – blocks PAF-induced NF-kB reporter in cystic fibrosis cells; KKLEB NF-kB-GFP reporter, GFP fluorescence overnight; inhibition, % at 5 µM; actives 0.86% (n = 360,000); AID 588850;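 active means at least 50% inhibition at 5 µM, scaled per plate between neutral and stimulator controls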;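 further: PAF is a Pseudomonas aeruginosa culture filtrate used as stimulus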
KKLEB tox – reduces viability of KKLEB cystic fibrosis airway cells; KKLEB CF airway cells viability, ATPlite luminescence, overnight; stronger effect = lower value; cells stimulated with P. aeruginosa culture filtrate; activity change (cytotoxicity), % at 5 µM; actives 0.36% (n = 360,000); AID 602141;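 active means corrected activity change at or below -50% at 5 µM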
Shn3 inh set2 – inhibitors of Schnurri-3 3'UTR reporter in osteoblasts; Clone20 osteoblast Shn3 3'UTR firefly luciferase, 24 h; AID 588674; actives 0.52% (n = 360,000); inhibition, % at 12.5 µM;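 active means mean inhibition of at least 75% with every replicate also reaching 75%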
HIF-2a block – inhibitors of HIF-2a. 786-0 RCC cells HIF-2a reporter, luciferase luminescence, overnight. inhibition, % at 18.8 µM. actives 0.72% (n = 360,000);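 active means inhibition of the luminescence signal of 40% or more relative to plate controls, in a single-dose primary screen at 18.75 µM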
Peg3 prom inh-2 – Peg3 promoter inhibition confirmation; shares compounds with Peg3 prom inh-1; HeLa PEG-Prom luciferase reporter, luminescence, overnight; inhibition, % at 20 µM; actives 84% (n = 1,300); AID 602417;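 active means at 20 µM dose, 40% or more inhibition averaged across four replicates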
Large screens that a line does not name were inactive (follow-up assays come after a bar, where shown). Hits are enriched below; roughly 2.7% of the tested compounds scored in any of these assays.

CC1CC(NS(=O)(=O)c2cc3c4c(c2)CCN4C(=O)CC3)CC(C)(C)C1 (centres undefined)	none
CC(C)N(C(=O)[C@H]1C[C@H](CC(=O)NCC23CC4CC(CC(C4)C2)C3)C(=O)N2CCc3c([nH]c4ccc(Cl)cc34)[C@]12C)C(C)C	Peg3 prom inh-1 63 | Peg3 prom inh-2 43
COc1ccc(C2c3c(ncn(CCN4CCOCC4)c3=N)Oc3ccc4ccccc4c32)cc1OC (centres undefined)	Peg3 prom inh-1 77.8
CCCCCCn1c(=O)n2n(c1=O)C[C@]1(OC(=O)NC3CC3)CN(S(=O)(=O)c3ccc(C)cc3)C[C@]1(O)C2	none (no result: MITF TRPM1 inh)
Cc1ccc(CNC(=O)c2nccnc2C(=O)O)cc1	none
Cc1cc(N2CCN(C)CC2)nc2ccc(NC(=S)N3CCN(c4ccc(F)cc4)CC3)cc12	Peg3 prom inh-1 66
CC(=O)NC(c1ccc(C)cc1)c1cc(Cl)c2cccnc2c1O (centres undefined)	Peg3 prom inh-1 65, Shn3 inh set2 87 | Peg3 prom inh-2 56
COc1cc(N=Nc2c(O)c3ccccc3[nH]c2=O)c(OC)cc1N=Nc1ccccc1	Peg3 prom inh-1 59 | Peg3 prom inh-2 83
c1ccc(CCNc2nc(-c3ccncc3)nc3ccccc23)cc1	Peg3 prom inh-1 56.2 | Peg3 prom inh-2 69.3
O=C1CCCCC1(c1ccccc1)c1ccccc1	none
CN1CCN(S(=O)(=O)c2ccc3c(c2)OCCO3)CC1	none
COC(=O)C1=C(C)N(Cc2ccc(C)cc2)C(=O)/C1=C\c1ccc(O)c(OC)c1	none
CCOC(=O)c1ccc(S(=O)(=O)N2CCN(C3CCCC3)CC2)cc1	none
Cc1ccc(/C=C/C(=O)NCCCN2CCN(CCCNC(=O)/C=C/c3ccc(C)cc3)CC2)cc1	none
CC(=O)NC(c1ccc(N(C)C)cc1)c1cc(Cl)c2cccnc2c1O (centres undefined)	Peg3 prom inh-1 59 (no result: MITF TRPM1 inh) | Peg3 prom inh-2 68
CCN(CC)S(=O)(=O)c1cccc(C(=O)N/N=C(\C)c2ccc(O)cc2O)c1	MITF TRPM1 inh 71, Peg3 prom inh-1 52, Shn3 inh set2 93 | Peg3 prom inh-2 65
CCN(c1ccccc1)S(=O)(=O)c1ccc(C(=O)N(CCCN(C)C)c2nc3cc4c(cc3s2)OCO4)cc1	Peg3 prom inh-1 52.1 | Peg3 prom inh-2 81.1
CCOc1ccc(/C=C2\CCc3ccccc3C2=O)cc1	none
CC1=CC2=NC(=O)/C(=C/c3cccn3Cc3ccccc3)C(=N)N2O1	none
CN(C)c1ccc(C=c2c3ccccc3n3c2cc(-c2ccccc2)[n+]3C)cc1	MITF TRPM1 inh 95, Peg3 prom inh-1 104, Shn3 inh set2 inconclusive, HIF-2a block 90 | Peg3 prom inh-2 98
Cc1ccc2[nH]c(=O)c(C3C(C#N)=C(N)Oc4c3ccc3cccnc43)cc2c1 (centres undefined)	Peg3 prom inh-1 50.3 | Peg3 prom inh-2 48.4
COc1ccc(NC(=O)c2cc3c(Cl)nc4ccccc4c3s2)c(OC)c1	Peg3 prom inh-1 52 | Peg3 prom inh-2 inactive
COc1ccc(OC)c(-c2cc(C(=O)N3CCN(c4ncccn4)CC3)c3ccccc3n2)c1	Peg3 prom inh-1 54.5 | Peg3 prom inh-2 52.1
C=CCn1c(SCC(=O)c2[nH]c(C)c(C(=O)OCC)c2C)nc2scc(-c3ccc(OC)c(OC)c3)c2c1=O	MITF TRPM1 inh 102, Peg3 prom inh-1 86, CF NFkB block 56 | Peg3 prom inh-2 inactive
CSCCC(NC(=O)CCC(=O)OCC(=O)[C@@]1(O)CCC2[C@@H]3CCC4=CC(=O)C=C[C@]4(C)C3[C@@H](O)C[C@@]21C)C(=O)O (some centres undefined)	CF NFkB block 72.2
O=C(NC(c1ccc(F)cc1)c1ccc2ccccc2n1)C1CCN(Cc2cccc(C(F)(F)F)c2)CC1 (centres undefined)	Peg3 prom inh-1 78 (no result: MITF TRPM1 inh) | Peg3 prom inh-2 85
O=C(CNC(=O)C(c1ccccc1)c1ccccc1)N/N=C/c1ccc(O)cc1O	Peg3 prom inh-1 51 | Peg3 prom inh-2 65
CCCSc1ccc2nc(-c3ccccc3)cn2c1	MITF TRPM1 inh 79, Peg3 prom inh-1 77, KKLEB tox -70, HIF-2a block 69 | Peg3 prom inh-2 69
CC(=O)NC(c1ccccc1)c1cc([N+](=O)[O-])c2cccnc2c1O (centres undefined)	Peg3 prom inh-1 61 | Peg3 prom inh-2 63
CN(C)c1ccc(CN2CCC(C(=O)NC(c3ccc(F)cc3)c3ccc4ccccc4n3)CC2)cc1 (centres undefined)	none (no result: MITF TRPM1 inh)
O=C(CCS(=O)(=O)c1ccc(Br)s1)NCc1ccc2c(c1)OCO2	none
